Measurements published in PubChem BioAssay.
Unmarked numbers belong to inactive results. The rule behind the calls is not given here.

Assay: inhibitors of hydroxyurea-induced Chk1 phosphorylation, primary screen, imaging, HeLa, phospho-Chk1 nuclear intensity (AID 1187); note: test concentration not given here
Conditions: hydroxyurea-induced phospho-Chk1 immunofluorescence imaging, higher = more signal
Work on `C=C(COC)/C(=C/C[C@H](OC(=O)c1ccncc1)c1ccc(OCCO)cc1)c1cnc2ccccc2c1` yielded a z-score of 0.313. `CCCCC=C[C@@H](NC(=O)Oc1cccc(C(F)(F)F)c1)c1ccccc1` gave a z-score of -0.018. Work on `O=C1[C@H]2C=C(Br)[C@H](C[C@@H]2c2ccccc2)[C@@]12CO2` yielded a z-score of -0.0519. `CC(C)(C)OC(=O)CC[C@]1(C(=O)NCC(O)CO)COC(c2ccc(OCCCO)cc2)=N1` (stereo partly drawn) gave a z-score of 0.437. Molecule `COc1cc2c(cc1O)C(C1CC1)N(Cc1cc3c(cc1Br)OCO3)CC2` (stereo not drawn) has a z-score of 0.285. Work on `C=CCNC(=O)[C@@H]1[C@H]2C(=O)O[C@H](c3ccccc3)[C@H](c3ccccc3)N2[C@H](c2ccc(OCCO)cc2)[C@@]12C(=O)Nc1ccc(C#Cc3ccc(OC)cc3)cc12` yielded a z-score of 0.143. `COC(=O)[C@@]1(Cc2ccc(F)cc2)[C@H]2c3cc(C(=O)N4CCCC4)n(Cc4cc(C)n(C)n4)c3C[C@H]2CN1C(=O)c1ccccc1` gave a z-score of 0.53. In the case of `CC(C)c1ccc(NN2C(C(O)c3cc(C(F)(F)F)cc(C(F)(F)F)c3)C=CC3C(=O)N(c4ccccc4)C(=O)C32)cc1` (stereo not drawn), the z-score is reported as 0.417.
